SMILES strings stand for the structures. Inconclusive results are not listed. The source made the active and inactive calls. Calls come from the whole dose curve; as a rule, active = well fitted inhibition curve with a large enough effect; inconclusive = small, poorly fitted or top-dose-only effect; inactive = flat fitted curve, though single readings scatter.

Common to all, as to test: qHTS profiling for inhibitors of Plasmodium falciparum proliferation (AID 504749); note: nearly all actives have a fitted effect of over 60% in size
Settings in all cases: P. falciparum in erythrocytes, SYBR Green DNA, 72 h; series mostly up to 28.7 µM
On the technique in general: Quantitative high-throughput screening tests each substance at several concentrations.

One test concerns ATS95. The procedure, abridged: (§1)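 Readout was DNA-dye fluorescence from lysed cultures, ex 485/em 535 nm. Parasitized red cells had grown 72 h with compound; data scaled between 0.29 uM artemisinin and DMSO wells and corrected using vehicle-only plates.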
For a further test, the system named is C2A. The procedure, abridged:
as §1

Another test has as its system CP237. The method in brief:
as §1

The subject of the next test is CP238. The method in brief: as §1
The next test relates to CP262. The method in brief: as §1
For a further test, the system named is CP265. The method in brief: as §1
The test system of a further test is CP268. The method in brief: as §1
The subject of another test is CP269. The procedure, abridged: as §1
Another test concerns CP286. The procedure, abridged: as §1
The test system of the next test is CP305. The method in brief:
as §1

The subject of another test is CP325. The method in brief:
as §1

The next test relates to CP329. The procedure, abridged: as §1
The next test concerns CP335. The method in brief:
as §1

The next test concerns DIV30. The procedure, abridged:
as §1

For a further test, the system named is Dd2. The procedure, abridged: as §1
In another test the test system is ECU. The procedure, abridged:
as §1

In the next test the test system is HB3. The method in brief: as §1
In another test the test system is P93_24. The method in brief:
as §1

The test system of another test is PAD. The method in brief:
as §1

Another test has as its system SC27B. The method in brief: as §1
Potency is the fitted concentration of half-maximal effect.

As to `CCN1C[C@]2(COC)[C@H](O)C[C@H](OC)[C@]34C1C([C@H](OC)[C@H]23)[C@]1(OC(C)=O)C2[C@@H](OC(=O)c3ccccc3)C(O)(C[C@H]24)[C@@H](OC)[C@@H]1O`, the Potency result with ATS95, in the test with C2A, in the test on CP237, in the test on CP238, in the test with CP262 and in the test on CP265 was “inactive” throughout. Further, the Potency result in the test with CP268, in the test with CP269, in the test on CP286, with CP305, with CP325 and in the test with CP329 was “inactive” each time. Besides, the Potency result with CP335, with DIV30, in the test on Dd2, in the test with ECU, in the test with HB3 and in the test with P93_24 was “inactive” throughout. Further, the Potency entry in the test on PAD and in the test with SC27B was “inactive” each time.

Consider `O=C(O)c1ccccc1-c1c2cc(Br)c(=O)cc-2oc2[c]([Hg])c(O)c(Br)cc12`, for which the Potency entry in the test with ATS95, with C2A, in the test on CP237, in the test with CP238, in the test with CP262 and with CP265 was “inactive” throughout. Besides, the Potency result in the test with CP268, in the test on CP269, in the test with CP286, with CP305, in the test with CP325 and in the test on CP329 was “inactive” throughout. Besides, the Potency result with CP335, in the test with DIV30, with Dd2, in the test with ECU, with HB3 and in the test on P93_24 was “inactive” each time. The Potency result with PAD and in the test on SC27B was “inactive” in each case.

For the compound `CC(C)[C@@]1(NC(=O)[C@H]2CC3c4cccc5[nH]cc(c45)C[C@H]3N(C)C2)O[C@@]2(O)C3CCCN3C(=O)[C@@H](Cc3ccccc3)N2C1=O` (stereo not given in full), the Potency is 3.16 µM (active) with ATS95; 6.31 µM (active) in the test with C2A; 1.26 µM (active) in the test on CP237; 3.98 µM (active) with CP238; 12 µM (active) in the test on CP262; 4.47 µM (active) with CP265. Also, the Potency was 10.7 µM (active) with CP268; 4.26 µM (active) with CP269; 3.98 µM (active) in the test on CP286; 6.75 µM (active) in the test on CP305; 9.53 µM (active) with CP325; 13.5 µM (active) with CP329. In addition, the Potency is 3.79 µM (active) with CP335; 1.51 µM (active) with DIV30; 2.82 µM (active) in the test with Dd2; 1.41 µM (active) in the test with ECU; 2 µM (active) in the test with HB3; 0.891 µM (active) in the test on P93_24. Further, the values for the Potency in the test with PAD and in the test on SC27B were 1.12 µM (active) and 2 µM (active), respectively.

`CCN(CC)CCO[C@H]1CC[C@@]2(C)C(=CC[C@@H]3[C@H]2CC[C@]2(C)C(=O)CC[C@H]32)C1`: the Potency entry with ATS95, in the test with C2A, with CP237, with CP238, with CP262 and in the test on CP265 was “inactive” throughout. Also, the Potency entry in the test on CP268, in the test on CP269, with CP286, with CP305, in the test with CP325 and with CP329 was “inactive” throughout. Also, the Potency result in the test on CP335, with DIV30, with Dd2, with ECU, with HB3 and in the test with P93_24 was “inactive” in each case. The Potency result in the test on PAD and in the test on SC27B was “inactive” in each case.

For the origin of these results see PubChem BioAssay (NCATS).
